# Screens (PubChem)
# DT40 TDP1 no CPT: qHTS for Inhibitors of human tyrosyl-DNA phosphodiesterase 1 (TDP1): qHTS in cells in absence of CPT | Potency, µM (highest dose often 46.2 µM), for the others: top-dose activity change, negative = growth inhibition, hits mostly inhibitors | DT40 Tdp1-/- hTDP1 cells, no CPT, ATP luminescence, 48 h | AID 686978, 2013 | hit rate 15% among 420,000; also: % is scaled to controls: 0 for no effect and ±100 for the full control effect; nearly all actives have a fitted effect of over 55% in size
#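 A cellular qHTS used chicken DT40 cells lacking endogenous Tdp1 but carrying stably transfected human TDP1. Compounds were applied without camptothecin, and cell growth kinetics were judged by ATP-dependent luminescence after ≥48 hr.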
# TDP1 cell CPT: DT40-hTDP1 cell growth loss with CPT | chicken DT40 Tdp1-/-;hTDP1 cells + 20 nM CPT, ATP luminescence, 48 h | Potency, µM (top dose mostly 46.2 µM), for inactives: at the highest dose activity change, negative = growth inhibition, hits mostly inhibitors | hit rate 12% among 420,000; also: % is scaled to controls: 0 for no effect and ±100 for the full control effect; nearly all actives have a fitted effect of over 55% in size
#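 Chicken DT40 Tdp1-/- cells complemented with human TDP1, 400 cells/well, exposed to compounds plus 20 nM camptothecin for at least 48 h at 37 C; viability read as ATP content by CellTiter-Glo luminescence.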
# HT1080-NT tox: kills 2HG-producing HT-1080-NT fibrosarcoma cells; HT-1080-NT fibrosarcoma viability, CellTiter-Glo ATP luminescence, 48 h; Potency, µM (series often up to 46.1 µM), for the others: at the top dose activity, negative = less viability, most hits filed as cytotoxic; hit rate 1.6% among 360,000;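 also: NT is the 2HG producing partner of a matched IDH1 knockdown line; 0% = DMSO-treated cells and -100% = media-only wells without cells; nearly all actives have a fitted effect of over 55% in size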
#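 Toxicity toward the 2HG-producing NT line was scored as %Activity, normalised to DMSO and no-cell wells, from CellTiter-Glo luminescence after 48 hours' treatment.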
# HT1080 IDH1KD tx: kills HT-1080 cells with IDH1 knockdown; HT-1080 IDH1 knockdown viability, ATP luminescence, 48 h; Potency, µM (series often up to 46.1 µM), for inactives: at the highest dose activity, negative = toxicity, hits mostly cytotoxic; hit rate 2% among 360,000; AID 686971;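 also: 0% = DMSO wells and -100% = cell-free medium wells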
#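 Knockdown cells (IDH1KD HT-1080) received compounds 2 h after plating at 750 cells/well and were kept 48 h at 37 °C in 5% FBS RPMI. A CellTiter-Glo luminescence read gave % activity for curve fitting.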
# HepG2 viability: kills HepG2 cells in TGF-b inhibitor counter-screen | HepG2 CAGA-GFP viability, ATP luminescence, 18 h | AID 588856 | hit rate 0.76% among 410,000 | Potency, µM (doses to about 46.1 µM), for inactives: at the top dose activity change, negative = cytotoxicity, actives largely listed as cytotoxic
#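 CellTiter-Glo luminescence gave cytotoxicity after 18 hours at 37 degrees C. The cells were HepG2 CAGA-GFP in 1% FBS DMEM, stimulated with 500 pg/mL TGF-beta after compound addition. %Activity was normalised to no-cell wells (complete cell-killing) and DMSO (no toxicity), and curves were fitted and classified.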
# TGFb SMAD3 inh: TGF-b pathway inhibition. HepG2 CAGA-GFP TGF-b/SMAD3 reporter, GFP fluorescence, 18 h; TGF-beta stimulated, 500 pg/mL final. Potency, µM (top dose mostly 46.1 µM), inactives show at the highest dose activity, negative = inhibition, most hits filed as inhibitors. hit rate 1.2% among 410,000; also: % is scaled to controls: 0 for no effect and ±100 for the full control effect; nearly all actives have a fitted effect of over 65% in size
#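 HEPG2 CAGA-GFP cells (1000/well, DMEM with 1% FBS) were pre-incubated 2 h at 37 degrees C, given compound by pin tool, then stimulated with TGF-beta at 500 pg/mL final for 18 h before per-cell GFP fluorescence imaging.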
# The depositor's hits bear a star; ? = inconclusive; . = no result shown; [ ] = another dose, or the depositor's remark. Shown are actives, neighbours in structure and some others; about 17% of the full set was active somewhere. Calls follow the shape of the dose curve; as a rule, active = well fitted curve in the direction sought with a large enough effect; inconclusive = small, poorly fitted or top-dose-only effect, or another doubt; inactive = no such curve, though single readings can be large; an effect the other way counts as inactive or inconclusive. Potency is read from the fitted curve at half-maximal effect.
SMILES,DT40 TDP1 no CPT,TDP1 cell CPT,HT1080-NT tox,HT1080 IDH1KD tx,HepG2 viability,TGFb SMAD3 inh
CCOC(=O)[C@]12CCCC=C1N(CCc1ccc(OC)c(OC)c1)C(=O)[C@H](CC(=O)N1CCCC1)C2,9.2µM*,12µM*,0%,-20%,.,.
Cc1nc2nc(-c3ccco3)[nH]n2c(=O)c1C,-15%,-1%,6%,-6%,-9%,7%
Cc1cccc(C)c1NC(=O)C(c1ccnc2ccccc12)N1CCN(CCN(C)C)CC1 (stereo not drawn),5.2µM*,4.6µM*,-12%,0%,.,.
Cc1cc(C)n2c(NCc3ccccc3)c(-c3cc4ccccc4o3)nc2n1,15µM*,16µM*,-27%,?,.,.
COc1ccc(NS(=O)(=O)c2ccc3ccccc3c2)c2ncccc12,6.5µM*,8.2µM*,-30%,?,-15%,?
O=C1CC(N2CCN(Cc3ccc4c(c3)OCO4)CC2)C(=O)N1CCc1ccccc1 (stereo not drawn),?,13µM*,-5%,-6%,-32%,25%
COC(=O)c1ccccc1NC(=O)CN(c1ccc(C)cc1)S(C)(=O)=O,4%,-18%,4%,4%,5%,6%
COc1cccc(CN2CCC2(C)C(=O)Nc2ccc(C)c(O)c2)c1F (stereo not drawn),12µM*,12µM*,?,?,-37%,8%
COC(=O)N(C)C[C@@H]1OCc2cn(nn2)CCCC(=O)N([C@@H](C)CO)C[C@H]1C,2%,19%,0%,1%,-13%,-9%
CN(C)CC(C)(O)c1ccc2c(c1)CN(Cc1cn(C)c3ccccc13)CCO2 (stereo not drawn),21µM*,-7%[9.04 µM],.,.,.,.
Cc1cc(NC(=O)CSc2cn(CCNC(=O)c3ccccc3)c3ccccc23)no1,?,-21%,0%,4%,-10%,3%
Cc1ccc2[nH]c(C)c(/C=C/c3cc[n+](C)cc3)c2c1,2.6µM*,3.3µM*,?,?,-10%,110%
Cn1cc(C(=O)NS(=O)(=O)Nc2ccc(Br)cc2)c2ccccc21,-16%,10%,1%,10%,-5%,20%
CCn1c(CC(=O)Nc2ccccc2F)nnc1SCC(=O)NC1=NCCS1,?,?,6%,5%,4%,3%
Cc1cnc(-n2ncc(C(=O)NCc3cccnc3)c2C)nc1-c1ccc(F)cc1,-26%,-11%[9.04 µM],.,.,.,.
Cc1cccc(S(=O)(=O)NC(=O)C2(C)CCN2C(=O)c2ccccc2)c1 (stereo not drawn),0%,-14%,22%,12%,-15%,11%
CC[C@@H]1[C@H]2CCCC(=O)N3CC[C@@H](C[C@@H]1OC(=O)Nc1ccccc1)[C@@H]23,11µM*,11µM*,10%,1%,-20%,-20%
Cc1ccc(NC(=O)CSCc2cc(=O)n3ccsc3n2)cc1,24%,0%,-1%,15%,0%,-1%
CC(NC(=O)Nc1ccc(Cl)c(Cl)c1)C(c1ccccc1)N1CCOCC1 (stereo not drawn),?,26µM*,23µM*,?,-51%,?
Cc1ccc[n+](C(C)C(=O)c2ccc(-c3ccccc3)cc2)c1 (stereo not drawn),5.2µM*,4.1µM*,?,-15%,-11%,-30%
COCCCn1c(N)c(-c2nc3ccccc3n2C)c2nc3ccccc3nc21,23µM*,26µM*,-4%[9.24 µM],?,-6%,-19%
COc1ccccc1CNC(=O)C1CCC(CNS(=O)(=O)c2ccc(F)cc2)CC1 (stereo not drawn),-13%,0%,-25%,-6%,-16%,1%
COc1cc2c(cc1OC)C(CC(=O)O)N(C(=O)Nc1cc(OC)c(OC)c(OC)c1)CC2 (stereo not drawn),?,3.7µM*,.,.,-2%,3%
O=C1C=C(c2ccccc2)CO1,-18%,-6%,9%,14%,0%,-27%
COc1cccc(CN(C)C(=O)c2cc(-c3cccs3)nc3ccccc23)c1,18µM*,21µM*,?,-29%,-25%,-12%
SMILES,DT40 TDP1 no CPT,TDP1 cell CPT,HT1080-NT tox,HT1080 IDH1KD tx,HepG2 viability,TGFb SMAD3 inh
Cc1ccc(NC(=O)CSc2nc3ccccc3nc2N2CCCC2)cc1,9.2µM*,12µM*,-11%,-9%,-15%,-2%
CCOC(=O)c1c(C)oc2nc(C)nc(NCC3CCN(Cc4ccc(Cl)cc4)CC3)c12,?,?,.,.,-21%,-23%
CCC(C)[C@H](NC(=O)N1CCN(c2cccc(C(F)(F)F)c2)CC1)C(=O)OC (stereo partly drawn),21µM*,15µM*,-7%,-1%,-24%,-7%
COc1ccc(-n2cc(C(=O)N(CCN(C)C)Cc3ccccc3)c3ccccc3c2=O)cc1,?,-27%,.,.,-12%,?
Cc1ccc(C(=O)C(C(=O)/C=C/c2ccccc2)=C2SCCCS2)cc1,4.6µM*,5.8µM*,12µM*,10µM*,-83%,-20%
CCOc1ccc(N(C)c2ccc(/C=C3/SC(=S)NC3=O)cc2)cc1,16µM*,?,?,?,-26%,-23%
CC(NC(=O)CSC(=S)N(C)C)C12CC3CC(CC(C3)C1)C2 (stereo not drawn),?,?,-4%,-8%,-15%,?
O=C(CN1CCCCCC1)Nc1ccc(Cl)cn1,-16%,-13%,0%,2%,1%,11%
CC(C)N1CCc2c(sc(NC(=O)CCS(=O)(=O)c3ccccc3)c2C#N)C1,26µM*,?,-14%,1%,0%,-10%
O=C(NCc1ccccc1Cl)C1CCN(S(=O)(=O)c2ccc3c(c2)CCCN3C(=O)C2CCC2)CC1,15µM*,15µM*,.,.,-24%,-24%
C=CCCN([C@H](CO)Cc1ccccc1)S(=O)(=O)c1ccccc1Br,-20%,?,8%,0%,-26%,?
COc1ccc(N2CCN(C(=O)CCn3c(=O)[nH]c4cc(OC)c(OC)cc4c3=O)CC2)cc1,-10%,-1%,.,.,0%,2%
COC(=O)c1ccccc1NC(=O)N1CCN(C(=O)c2ccco2)CC1,-1%,-9%,0%,9%,1%,2%
Brc1ccc(/C=N/Nc2ncnc3c2cnn3Cc2ccccc2)cc1,15µM*,18µM*,18%,16%,-9%,10%
N=c1c(C(=O)NCc2ccco2)cc2c(=O)n3ccccc3nc2n1CCc1ccccc1,21µM*,18µM*,1%,-4%,-8%,?
O=C(NCCN1CCN(Cc2ccccc2)CC1)C1c2ccccc2C(=O)N2CCc3ccccc3C12 (stereo not drawn),-17%,-30%,-12%,1%,-25%,-10%
